According to PubChem BioAssay (NCI):
This is part of a sample that, as a whole, favours compounds with a hit. Of some 79,000 tested, about 15% had one in any assay. Activity calls are given as the source filed them. Cut-off read from the data, not from the text of the source: active = growth inhibition above about 70%; inactive = the rest.

Legend:
[1] = NCI Yeast Anticancer Drug Screen. Data for the rad50 strain (AID 155);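 note: 0% = growth of vehicle-only cultures of the same strain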; details: S. cerevisiae rad50 strain growth inhibition, hits give high values
Outline: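 Genetically altered yeast (DNA repair pathway); compound treatment; growth inhibition vs vehicle ctrl.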

[2] = NCI Yeast Anticancer Drug Screen. Data for the mec2-1 strain (AID 157); details: S. cerevisiae mec2-1 strain, hits give high values
Outline: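 Test agents were screened against the mec2-1 yeast strain, with defined DNA repair or cell cycle alteration. Growth was scored as inhibition against vehicle-only controls.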

[3] = NCI Yeast Anticancer Drug Screen. Data for the sgs1 mgt1 strain (AID 161);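 note: 0% = growth of cultures given vehicle only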; details: S. cerevisiae sgs1 mgt1 strain, hits give high values
Outline: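 Test agents were incubated with a DNA-repair-mutant yeast strain. Growth was then read and compared against vehicle-treated controls.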

[4] = NCI Yeast Anticancer Drug Screen. Data for the cln2 rad14 strain (AID 165);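 note: 0% = growth equal to vehicle treated cultures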; details: S. cerevisiae cln2 rad14 strain, hits give high values
Outline: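 Growth of compound-exposed yeast (cln2 rad14 genotype) measured and expressed as inhibition relative to vehicle.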

[5] = NCI Yeast Anticancer Drug Screen. Data for the bub3 strain (AID 167); details: S. cerevisiae bub3 mutant strain, hits give high values
Outline: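 Yeast carrying a defined mutation is treated with each compound, and growth is compared with that of vehicle-exposed cells to give inhibition.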

[6] = NCI Yeast Anticancer Drug Screen. Data for the mlh1 rad18 strain (AID 175); details: S. cerevisiae mlh1 rad18 strain growth inhibition, hits give high values
Outline: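 In this whole-cell yeast screen, a strain with altered DNA damage repair is challenged with compound, and its growth is measured against matched vehicle-treated controls.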

[7] = at 5.0 µM (retest, dose inferred, filed as 0.5)
[8] = at 50.0 µM (retest, dose inferred, filed as 5.0)

Measured: growth inhibition

S=C(S)NCCN1CCNC1=S
active: [1]; [8] 76% | [3]; at 50.0 µM 80% | [5]; [8] 95% | [6]; [8] 78% | [6]; at 50.0 µM 77.1%
inactive: [1]; [7] 10% | [1]; at 50.0 µM 60.4% | [2]; [7] 5% | [2]; [8] 50% | [2]; at 50.0 µM 60.9% | [3]; [7] 5% | [3]; [8] 64% | [4]; [7] 2% | [4]; [8] 18% | [4]; at 50.0 µM -5.05% | [5]; [7] 14% | [5]; at 50.0 µM 63.8% | [6]; [7] 7%

CC(C)CCCC(C)C1CCC2C3CCC4=CC(O)CCC4(C)C3CCC12C (configuration not stated)
inactive: [1]; [7] -5% | [2]; [7] 1% | [3]; [7] -2% | [4]; [7] -8% | [5]; [7] -5% | [6]; [7] -3%
active: [1]; [8] 96% | [1]; at 50.0 µM 93.8% | [2]; [8] 94% | [2]; at 50.0 µM 90.3% | [3]; [8] 92% | [3]; at 50.0 µM 93% | [4]; [8] 95% | [4]; at 50.0 µM 94.3% | [5]; [8] 97% | [5]; at 50.0 µM 94% | [6]; [8] 97% | [6]; at 50.0 µM 93.5%

O=C(CSc1nnc(Cc2ccccc2)o1)Nc1ccc(Cl)cc1
active: [1]; [8] 87% | [3]; [8] 80% | [4]; [8] 79% | [5]; [8] 91% | [6]; [8] 91%
inactive: [1]; [7] -20% | [1]; at 50.0 µM 16.1% | [2]; [7] -5% | [2]; [8] 54% | [2]; at 50.0 µM 15.2% | [3]; [7] -1% | [3]; at 50.0 µM 48.6% | [4]; [7] 18% | [4]; at 50.0 µM 35% | [5]; [7] 4% | [5]; at 50.0 µM 26.2% | [6]; [7] -5% | [6]; at 50.0 µM 28.8%

O=C(/C=C/c1ccccc1Cl)c1ccc(F)cc1
inactive: [1]; [7] 7% | [1]; [8] 22% | [1]; at 50.0 µM 54.2% | [2]; [7] -12% | [2]; [8] 20% | [3]; [7] -1% | [3]; [8] -4% | [3]; at 50.0 µM 53.8% | [4]; [7] 9% | [4]; [8] 17% | [4]; at 50.0 µM 34% | [5]; [7] 33% | [5]; [8] 51% | [6]; [7] 8% | [6]; [8] 47% | [6]; at 50.0 µM 29.6%
active: [2]; at 50.0 µM 70.4% | [5]; at 50.0 µM 78.8%

O=S(O)CCCCCSSc1ccc(Cl)cc1
active: [1]; [8] 81% | [1]; at 50.0 µM 98% | [2]; [8] 100% | [2]; at 50.0 µM 95.8% | [3]; [8] 97% | [3]; at 50.0 µM 98.8% | [4]; [8] 97% | [4]; at 50.0 µM 98.2% | [5]; [8] 99% | [5]; at 50.0 µM 99% | [6]; [8] 97% | [6]; at 50.0 µM 98.2%
inactive: [1]; [7] 3% | [2]; [7] 9% | [3]; [7] 5% | [4]; [7] -2% | [5]; [7] 25% | [6]; [7] 8%

O=C(/C=C\C(=O)Nc1cccc(N(Cc2ccccc2)Cc2ccccc2)c1)Nc1cccc(N(Cc2ccccc2)Cc2ccccc2)c1
active: [2]; at 50.0 µM 87.2% | [3]; at 50.0 µM 85.5% | [6]; at 50.0 µM 82%
inactive: [1]; [7] -5% | [1]; [8] 2% | [1]; at 50.0 µM 61.5% | [2]; [7] -10% | [2]; [8] -1% | [3]; [7] 0% | [3]; [8] 5% | [4]; [7] 4% | [4]; [8] 13% | [4]; at 50.0 µM 67% | [5]; [7] -2% | [5]; [8] 3% | [5]; at 50.0 µM 46.2% | [6]; [7] -3% | [6]; [8] 3%

C=C1CC23CCC4C(C)(C(=O)O)CCCC4(C)C2CCC1C3 (configuration not stated)
active: [1]; [8] 98% | [1]; at 50.0 µM 90.5% | [2]; [8] 98% | [2]; at 50.0 µM 91% | [3]; [8] 97% | [3]; at 50.0 µM 90% | [4]; [8] 97% | [4]; at 50.0 µM 87.2% | [5]; [8] 97% | [5]; at 50.0 µM 89.3% | [6]; [8] 98% | [6]; at 50.0 µM 82%
inactive: [1]; [7] 27% | [2]; [7] 40% | [3]; [7] 18% | [4]; [7] 19% | [5]; [7] 13% | [6]; [7] 49%

CN/N=C(\C)C(CN1CCCCC1)C(C1=C(O)c2ccccc2OC1)c1ccccc1 (configuration not stated)
active: [3]; at 50.0 µM 78.7% | [6]; at 50.0 µM 72%
inactive: [1]; [7] 25% | [1]; [8] 25% | [1]; at 50.0 µM 69.8% | [2]; [7] 25% | [2]; [8] 25% | [2]; at 50.0 µM 57.6% | [3]; [7] 9% | [3]; [8] 9% | [4]; [7] -1% | [4]; [8] -1% | [4]; at 50.0 µM 66.7% | [5]; [7] 10% | [5]; [8] 10% | [5]; at 50.0 µM 67.7% | [6]; [7] 25% | [6]; [8] 25%

C/C(=N/O)c1ccc2c(c1)C(C)c1ccccc1-2 (configuration not stated)
inactive: [1]; [7] -147% | [1]; [8] -142% | [1]; at 50.0 µM 35.2% | [2]; [7] -53% | [2]; [8] -54% | [2]; at 50.0 µM 45.9% | [3]; [7] -59% | [3]; [8] -65% | [3]; at 50.0 µM 34.5% | [4]; [7] -60% | [4]; [8] -66% | [5]; [7] -62% | [5]; [8] -54% | [6]; [7] -113% | [6]; [8] -103%
active: [4]; at 50.0 µM 77.4% | [5]; at 50.0 µM 78.2% | [6]; at 50.0 µM 75%
